Source: PubChem BioAssay
Rows were chosen to be rich in hits. Some 6.2% of all compounds tested hit in one or more screens of this group.
S2 tox – viability counter-screen for ATXN expression inhibitors. S2 cells (HEK-293 line with an ATXN2-luciferase reporter) viability, CellTiter-Fluor protease fluorescence, 24 h. Potency, µM (top dose mostly 56.7 µM), most hits filed as cytotoxic. actives 0.49% (n = 400,000); note: nearly all actives have a fitted effect of over 40% in size
HT1080NT lethal – kills 2HG-producing HT-1080-NT fibrosarcoma cells | Potency, µM (top dose mostly 46.1 µM), without a hit: top-dose activity, negative = less viability, hits mostly cytotoxic | AID 686970 | actives 1.6% (n = 360,000) | HT-1080-NT fibrosarcoma viability, CellTiter-Glo ATP luminescence, 48 h;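 note: NT is the 2HG producing partner of a matched IDH1 knockdown line; 0% = DMSO-treated cells and -100% = media-only wells without cells; nearly all actives have a fitted effect of over 55% in size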
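Viability of the 2HG-overproducing fibrosarcoma line after 48 hours of compound exposure at 37 degrees C was determined by luminescence with CellTiter-Glo, and concentration-effect curves were then fitted and categorized.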
HT1080 IDH1KD tx – HT-1080 IDH1 knockdown cell toxicity (counter line) | HT-1080 IDH1 knockdown viability, ATP luminescence, 48 h | Potency, µM (doses to about 46.1 µM), for the others: top-dose activity, negative = toxicity, actives largely listed as cytotoxic | actives 2% (n = 360,000);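 note: 0% = DMSO wells and -100% = cell-free medium wells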
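In this qHTS, HT-1080 cells depleted of IDH1 are exposed for 48 h at 37 °C to compound titrations. Toxicity is scored from CellTiter-Glo luminescence, with DMSO as full viability and medium alone as none.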
ATXN2 expr inh – inhibitors of ATXN2 expression; HEK-293 ATXN2-luciferase reporter, luminescence, 24 h; Potency, µM (highest dose often 57 µM), for inactives: at the top dose activity change, negative = inhibition, actives largely listed as inhibitors; actives 0.72% (n = 360,000); note: % is set by controls: 0 for no effect and ±100 for the full control effect; nearly all actives have a fitted effect of over 55% in size
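qHTS (up to 57 uM final) was run with 24 h compound exposure of reporter cells at 37 °C. Each well was multiplexed: SteadyGlo luminescence measured ATXN2-luciferase expression after a fluorogenic Gly-Phe-AFC viability readout (25 uM final).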
KB-V1 MDR tox – kills drug-selected multidrug resistant KB-V1 cells; KB-V1 MDR cells viability, CellTiter-Glo, 72 h; Potency, µM (series often up to 46.1 µM), usual class: cytotoxic; actives 3.4% (n = 400,000); AID 1347076; note: % is set by controls: 0 for no effect and ±100 for the full control effect; nearly all actives have a fitted effect of over 60% in size
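In this primary screen, KB-V1 cells overexpressing P-gp are incubated with library compounds (lowest to highest concentration) for 72 h at 37 degrees C before a luminescent ATP viability read.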
KB-3-1 cytotox – kills parental KB-3-1 adenocarcinoma cells; KB-3-1 viability, CellTiter-Glo ATP luminescence, 72 h; Potency, µM (titrated, usually from 46.1 µM), most hits filed as cytotoxic; actives 1.4% (n = 400,000); note: % is set by controls: 0 for no effect and ±100 for the full control effect; nearly all actives have a fitted effect of over 60% in size
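Here the drug-naive KB-3-1 line serves as comparator for MDR sub-line selectivity; cells received compound titrations, 72 h at 37 °C, then CellTiter-Glo readout.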
Starred values were filed as active, the others as inactive; i = inactive; ? = inconclusive; . = no result shown. Calls come from the whole dose curve; as a rule, active = well fitted curve in the direction sought with a large enough effect; inconclusive = small, poorly fitted or top-dose-only effect, or another doubt; inactive = no such curve, though single readings can be large; an effect the other way counts as inactive or inconclusive. Potency is the fitted concentration of half-maximal effect.

SMILES | S2 tox | HT1080NT lethal | HT1080 IDH1KD tx | ATXN2 expr inh | KB-V1 MDR tox | KB-3-1 cytotox
O=C(Nc1nnc(-c2ccc(F)cc2)o1)c1ccc(S(=O)(=O)N2CCOCC2)cc1 | i | -15% | ? | ? | ? | 4.1µM*
c1ccc(Cn2c(Cn3c(-c4cnccn4)nc4ccccc43)nc3ccccc32)cc1 | ? | ? | -16% | -28% | 9.2µM* | i
Cc1ccccc1CN(C)C[C@@H]1OCc2cnnn2CCCC(=O)N([C@H](C)CO)C[C@H]1C | i | 10% | 3% | -2% | i | i
C=CC[C@H](CC(=O)N(CCO)Cc1ccccc1)C(=O)N[C@H](COC(=O)[C@@H](CC=C)Cc1ccc(F)cc1)C(C)(C)C | . | -30% | ? | ? | i | i
Cc1cccc(C)c1N1C(=O)c2ccccc2NC(=O)C1C(=O)Nc1ccc2c(c1)OCCO2 (centres undefined) | . | 16% | 19% | . | i | i
COc1ccc(Cl)cc1Nc1nc(N)c2ccccc2n1 | i | ? | ? | 10% | i | i
CCCn1c(SCC(=O)Nc2nnc(C(C)C)s2)nc2c1c(=O)n(C)c(=O)n2C | i | 19% | 8% | -1% | ? | 13µM*
COc1cc(=O)n2c(c1C(=O)NC(C)c1ccco1)CCN(C(=O)c1[nH]c(C)cc1C)CC2 (centres undefined) | i | . | . | . | . | .
